# Reference: PubChem BioAssay (NCATS)
# Values joined by “and” are separate entries in the source; they are usually repeats but may differ in a detail not shown here. Equal entries are not always repeated. Results filed as inconclusive are left out. A number with no mark means an inactive call. Active and inactive are the calls of the source. The call rests on the fitted dose curve; in most records, active means well fitted curve in the direction sought with a large enough effect; inconclusive means small, poorly fitted or top-dose-only effect, or another doubt; inactive means no such curve, though single readings can be large or run the other way.
# Experiment: qHTS Assay for Identifying Gametocytocidal Compounds (AID 743244);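 on max response: actives lower the fluorescent signal which means gametocytes are killed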
# Conditions: P. falciparum 3D7 stage III-V gametocytes, alamarBlue, 72 h; max response: active compounds read low
# Outline: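 A resazurin-based viability read-out was applied to mature P. falciparum gametocytes: 72 h compound treatment, then 24 h dye incubation, with falling fluorescence signalling gametocytocidal effect.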
# On the % scale 0 is the no-effect control and ±100 the full control effect; potency means the concentration at half of the fitted maximal effect.
Compound,max response,Potency
C[C@]12C=CC(=O)C=C1CC[C@@H]1[C@@H]2CC[C@@]2(C)[C@H]1CC[C@]2(C)O,-4.85%,–
CC[C@H](O)C(C[C@H](C)N(C)C)(c1ccccc1)c1ccccc1,-14.1%,–
O=C1CC2(CCCC2)CC(=O)N1CCCCN1CCN(c2ncccn2)CC1,13.6%,–
C[C@H]1CNCCc2ccc(Cl)cc21,16.3%,–
O=C(O)c1ccccc1Nc1cc(Cl)ccc1C(=O)O,32.7%,–
C[C@H](N)[C@H](O)c1ccc(O)c(O)c1,-0.0676%,–
COc1cccc2c1C(=O)c1c(O)c3c(c(O)c1C2=O)C[C@@](O)(C(=O)CO)C[C@@H]3O[C@H]1C[C@H](N)[C@H](O[C@@H]2CCCCO2)[C@H](C)O1,–,22.4 µM (active)
C[C@@H]1O[C@@H](O[C@@H]2C=C3CC[C@@H]4[C@H](CC[C@]5(C)[C@@H](c6ccc(=O)oc6)CC[C@]45O)[C@@]3(C)CC2)[C@H](O)[C@H](O)[C@H]1O,11.2%,–
CC[C@H]1C[C@H]2[C@@H]3CCC4=CC(=O)CC[C@@H]4[C@H]3CC[C@]2(C)[C@H]1O,-17.8%,–
C[N+]1(C)[C@@H]2CC[C@H]1CC(OC(=O)C(CO)c1ccccc1)C2 (stereo partly drawn),-7.22% and -0.641%,–
Cc1nc2ccccc2c(=O)n1-c1ccccc1Cl,1.05%,–
COc1ccc2[nH]cc(CCN(C(C)C)C(C)C)c2c1,-5.46%,–
O=C(Nc1ccc(Cl)cc1)Nc1ccc(Cl)c(Cl)c1,–,15.8 µM (active) and 29.6 µM (active)
